# From the supplement of paper PMC6555819
# What was measured:
# Test in all cases: PBM binding z-score (relative to random genomic background probes); higher = stronger binding; sequences stand for … in GC…GCGATTGACAGCGTAGAATGAAGG
# [1] = tested on: FXR:RXRa (NR concentration 270 nM, RXRa partner concentration 90 nM)
# Method in brief: (§1)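 Custom Agilent 4×180K protein-binding microarrays carried double-stranded probes, each with a 34-nt variable region. These regions held direct-repeat seeds, single-nucleotide variants, half-site ablations and random human genomic background sequences. Ligand-free nuclear receptor dimers were incubated on the arrays for 1 h, antibodies against each partner (one per run) detected binding, and scanned fluorescence was regression-normalized. Binding z-scores take the random background probes as reference.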
# [2] = tested on: LXRa:RXRa (NR concentration 270 nM, RXRa partner concentration 90 nM)
# Method in brief: as §1
# [3] = tested on: LXRa homodimer (NR concentration 270 nM)
# Method in brief: as §1
# [4] = tested on: LXRb:RXRa (NR concentration 270 nM, RXRa partner concentration 90 nM)
# Method in brief: as §1
# [5] = tested on: LXRb homodimer (NR concentration 270 nM)
# Method in brief: as §1
# [6] = tested on: PPARa:RXRa (NR concentration 270 nM, RXRa partner concentration 90 nM)
# Method in brief: as §1
# [7] = tested on: PPARg:RXRa (NR concentration 180 nM, RXRa partner concentration 90 nM)
# Method in brief: as §1
# [8] = tested on: PPARg:RXRa 270nM:90nM, anti-RXR (NR concentration 270 nM, RXRa partner concentration 90 nM)
# Method in brief: as §1
# [9] = tested on: PPARg:RXRa 30nM:10nM, anti-RXR (NR concentration 30 nM, RXRa partner concentration 10 nM)
# Method in brief: as §1
# [10] = tested on: PPARg:RXRa 90nM:30nM, anti-RXR (NR concentration 90 nM, RXRa partner concentration 30 nM)
# Method in brief: as §1
Sequence,PBM binding z-score [1],PBM binding z-score [2],PBM binding z-score [3],PBM binding z-score [4],PBM binding z-score [5],PBM binding z-score [6],PBM binding z-score [7],PBM binding z-score [8],PBM binding z-score [9],PBM binding z-score [10]
GCGACTGGGGCAAAGCAGGTTACCTTAAGGTTGG,0.232,0.16,-0.422,0.247,-0.607,1.31,0.947,1.35,-0.661,0.437
TGCATGAGGTTATAAGATCAGGGAACGTTGCAAA,1.67,1.59,-0.113,0.956,0.14,2.37,0.778,1.2,0.448,0.789
ACTAGCAGGCCAAGTTGGGGTCACTCAAACAAAG,3.18,3.16,0.123,4.07,-0.00108,4.63,1.63,2.88,0.385,1.96
GCTGCTAGGTGAACTGATGGTCAGCTAAAGCTCG,-0.0942,-0.291,-0.843,-0.328,-1.56,1.27,0.329,0.967,-0.226,0.635
AGAATGAGGTTATACGTAGATAAGGGAAGAAAGT,2.05,1.86,-0.00161,1.56,0.00672,3.3,2.47,2.07,1.02,1.67
CCTTGCAGGCCAGGGTCACTCAAGCATTTCGCTT,2.3,1.82,-0.569,1.99,-1.06,3.29,1.01,2.11,-0.339,1.02
CGAACGAGGGCAGGAGTTGATAGCAAATGCCGAT,-0.327,-0.217,-0.463,-0.569,-1,0.441,1.17,1.46,-0.21,1.07
ATCTCTAAGTAAGACTCAGTTCAGTGAAGAACGC,0.404,0.702,0.509,0.112,0.924,0.0114,-0.0993,0.324,0.0174,0.392
TCTTGTAGATCAAGCAGGTTAAGAAGGCCTGAGT,0.0541,0.0936,-0.218,0.226,-0.745,0.84,-0.304,1.15,2.45,1.9
ATCGAAAGGTCGTTAGGTGAGTATACAGAAAGGC,3.98,3.54,0.592,3.08,1.11,4.25,2.59,3.29,1.33,2.27
AGAACAAGGGCACGCTGAGTTGATAGCAGAGTAG,0.401,0.296,-0.369,-0.0707,-0.878,1.38,1.28,0.671,0.364,0.255
AGGATGAGGTTACCAAAGATCAGGGAAACGCTTG,1.74,6.04,0.206,3.17,0.353,2.93,1.55,1.76,0.744,1.12
CCTATTAGTTGACCATAAGGGCAACGGAAGCTCG,0.826,0.337,0.454,0.234,0.609,0.552,0.455,0.511,0.321,0.476
ACTATTAGTAGACTTAGGGCAACCGATACGACGC,-0.142,-0.0337,0.0948,-0.377,0.454,-0.25,1.13,0.419,0.331,0.394
CAAACTAGGTCACGGGAAGGTCAAAGTCCGCATG,6.63,5.83,4.52,5.56,0.929,6.51,10.1,7.81,6.78,7.95
GCTGCTAGGTCAACTGATGGTCGGCTAAAGCTCG,3.88,3.08,0.00529,1.89,-0.133,3.7,2.39,3.16,0.547,1.99
GATACAGGGTCAAGGCCATAGTACGCGTATTGAT,6.45,4.12,0.059,3.75,0.018,5.51,6.08,5.45,2.63,4.43
TCATATCGGTAAATGCTAGGTGAAAGTCCGATCT,0.228,0.361,0.17,0.39,0.0158,0.778,0.243,2.06,3.69,2.84
GATACAGGGTCAGCTAGAGGCAAGAGTATGGAAA,4.32,2.35,-0.297,2.33,-0.0863,4.69,3.78,3.19,0.625,1.71
TCGAGTAGGTTACCAATGGGGCACTCAGCTTTCT,-0.431,0.466,-1.03,0.379,-0.732,0.966,0.351,1.39,1.09,1.15
ATCGAAAGGTCGAGGTTAGTATAGAGAAAGGGAA,3.77,3.57,0.422,2.93,0.526,4.48,3.03,3.6,1.65,2.68
CCTACTGGGCCATTCAGTGGTCATTGATCATATG,-0.271,-0.187,-0.281,-0.498,-0.602,0.355,0.304,0.661,-0.571,0.191
AATAGAGGGTCATCGTAGGCCAGAGTACGCACAG,6.8,6.19,1.56,3.89,0.604,5.5,5.46,5.11,2.13,3.89
ATCTGTAGGTAAGACTCAGTTCAGTGAAGAACGC,0.0473,0.226,0.296,0.0254,-0.0598,0.0967,0.00745,0.0947,-0.305,-0.0173
